# The supplement of paper PMC7366291
# Where a name gives a salt, the structure may show the parent alone. ± gives the standard deviation or the standard deviation of the averaged measurements.
# Experiments:
# Settings in all cases: 25 µM; exposure: 24-48 hpf
# [1] = test system: Danio rerio Tg(wt1b:EGFP) embryo, pronephros; assay: glomerular separation, fold change vs DMSO control; higher = glomeruli further apart (abnormal)
# Procedure, shortened: (§1)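 Each feature value is a fold change relative to the mean of same-day DMSO-treated embryos. Embryos of the Tg(wt1b:EGFP) zebrafish line, dechorionated, received 25 μM compound in 0.5% DMSO from 24 to 48 hpf at 28.5°C, in HEPES-buffered E3 with 0.003% PTU. Distances and angles were computed by a Fiji macro from 16 manually set reference points on maximum projections of dorsal pronephros images, and values beyond 2 SD of the feature mean were removed.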
# [2] = test system: Danio rerio Tg(wt1b:EGFP) embryo, pronephros; assay: glomerular width (mean of left and right), fold change vs DMSO control; higher = wider glomerulus
# Procedure, shortened: as §1
# [3] = test system: Danio rerio Tg(wt1b:EGFP) embryo, pronephros; assay: fraction of imaged embryos annotated as normal kidney; higher = less nephrotoxic; extreme values may be limits of the assay
# Procedure, shortened: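 Dechorionated Tg(wt1b:EGFP) zebrafish embryos were incubated with 25 μM compound in 0.5% DMSO, 5 mM HEPES-buffered E3 and 0.003% PTU from 24 to 48 hpf at 28.5°C. Pronephroi were then imaged by widefield fluorescence, and the fraction of embryos per treatment assigned by hand to the normal-kidney category is given.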
# [4] = test system: Danio rerio Tg(wt1b:EGFP) embryo, pronephros; assay: pronephric angle neck segment to proximal convoluted tubule (mean of left and right), fold change vs DMSO control; higher = larger pronephric angle
# Procedure, shortened: as §1
SMILES,glomerular separation [1],glomerular width [2],fraction of imaged embryos annotated as normal kidney [3],pronephric angle neck segment [4]
Nc1ccccc1S(N)(=O)=O [2-Aminobenzenesulfonamide],0.99 ± 0.24,1.02 ± 0.072,0.917,1.052 ± 0.00059
O=C1OCCN1/N=C/c1ccc([N+](=O)[O-])o1 [Furazolidone],0.83 ± 0.29,0.9957 ± 0.006,1,0.935 ± 0.054
Nc1ncnc2c1ncn2C1OC(COP(=O)(O)O)C(O)C1O (stereo not given) [Adenosine 5'-monophosphate monohydrate],0.936 ± 0.26,1.029 ± 0.0059,0.917,0.9657 ± 0.0086
Cn1cnc([N+](=O)[O-])c1Sc1ncnc2[nH]cnc12 [Azathioprine],1.2 ± 0.26,1.02 ± 0.042,0.833,0.994 ± 0.015
"O=C1c2cccc(O)c2C(=O)c2c(O)cccc21 [1,8-Dihydroxyanthraquinone]",1.16 ± 0.45,1 ± 0.04,0.917,1.03 ± 0.036
CC1CCc2c(N3CCC(O)CC3)c(F)cc3c(=O)c(C(=O)O)cn1c23 (stereo not given) [Nadifloxacin],1.13 ± 0.33,1.01 ± 0.031,0.917,1.04 ± 0.029
CN(C)CCC=C1c2ccccc2C=Cc2ccccc21 [Cyclobenzaprine hydrochloride],1.02 ± 0.31,0.977 ± 0.043,0.833,1.03 ± 0.0042
C=CC1=C(C(=O)O)N2C(=O)[C@@H](NC(=O)/C(=N\O)c3csc(N)n3)[C@H]2SC1 [Cefdinir],0.772 ± 0.34,1.04 ± 0.029,1,1.003 ± 0.0083
C[C@H](O)C(=O)Nc1c(I)c(C(=O)NC(CO)CO)c(I)c(C(=O)NC(CO)CO)c1I [Iopamidol],0.92 ± 0.3,0.9773 ± 0.007,0.833,1.01 ± 0.038
CC(C)(C(=O)O)c1ccc(C(O)CCCN2CCC(C(O)(c3ccccc3)c3ccccc3)CC2)cc1 (stereo not given) [Fexofenadine hydrochloride],0.859 ± 0.33,1.12 ± 0.028,0.833,0.956 ± 0.033
CC(C)(CO)C(O)C(=O)NCCCO (stereo not given) [Panthenol (D)],0.954 ± 0.35,1.001 ± 0.0062,0.75,1.008 ± 0.005
CCCN(CCC)C(=O)C(CCC(=O)O)NC(=O)c1ccccc1 (stereo not given) [Proglumide],0.949 ± 0.28,1.07 ± 0.049,0.917,1.037 ± 0.006
CNC[C@H](O)[C@@H](O)[C@H](O)[C@H](O)CO [Meglumine],0.734 ± 0.11,1.03 ± 0.061,0.909,1.006 ± 0.0029
NNc1nncc2ccccc12 [Hydralazine hydrochloride],1.14 ± 0.53,1.04 ± 0.041,0.818,1.02 ± 0.039
COc1ccc(/C=C/C(=O)Nc2ccccc2C(=O)O)cc1OC [Tranilast],2.14 ± 1.2,1.08 ± 0.049,0.583,1.139 ± 0.0021
Nc1nc(/C(=C/CC(=O)O)C(=O)N[C@@H]2C(=O)N3C(C(=O)O)=CCS[C@H]23)cs1 [Ceftibuten],0.515 ± 0.17,1.016 ± 0.0039,1,0.963 ± 0.019
Cc1c(O)cccc1C(=O)N[C@@H](CSc1ccccc1)[C@H](O)CN1C[C@H]2CCCC[C@H]2C[C@H]1C(=O)NC(C)(C)C [Nelfinavir mesylate],0.563 ± 0.13,1.05 ± 0.017,1,0.954 ± 0.03
CO/N=C(\C(=O)N[C@@H]1C(=O)N2C(C(=O)O)=C(C[N+]3(C)CCCC3)CS[C@H]12)c1csc(N)n1 [Cefepime hydrochloride],0.845 ± 0.26,1.01 ± 0.018,0.917,0.9786 ± 0.003
C=CC1=C(C(=O)O)N2C(=O)[C@@H](NC(=O)/C(=N\OCC(=O)O)c3csc(N)n3)[C@H]2SC1 [Cefixime],1.32 ± 0.59,1 ± 0.014,0.75,1.07 ± 0.1
CN(C)[C@@H]1C(O)=C(C(N)=O)C(=O)[C@@]2(O)C(O)=C3C(=O)c4c(O)cccc4[C@@](C)(O)[C@H]3[C@H](O)[C@@H]12 [Oxytetracycline dihydrate],1.22 ± 0.44,0.955 ± 0.036,0.909,0.9153 ± 0.0078
COc1cc([C@@H]2c3cc4c(cc3[C@@H](O[C@@H]3O[C@@H]5CO[C@@H](C)O[C@H]5[C@H](O)[C@H]3O)[C@H]3COC(=O)[C@H]23)OCO4)cc(OC)c1O [Etoposide],0.917 ± 0.24,1.052 ± 0.0085,0.75,0.982 ± 0.013
CCCC(CCC)C(=O)O [Valproic acid],1.62 ± 0.94,0.725 ± 0.057,0.0833,1.11 ± 0.14
Fc1ccc(C(c2ccc(F)cc2)N2CCN(C/C=C/c3ccccc3)CC2)cc1 [Flunarizine dihydrochloride],1.22 ± 0.69,0.932 ± 0.0099,0.364,0.937 ± 0.017
CC(C)NC[C@H](O)COc1cccc2ccccc12 [(S)-propranolol hydrochloride],0.888 ± 0.27,1.03 ± 0.017,0.75,0.9744 ± 0.0062
CC(C(=O)O)c1ccc(N2Cc3ccccc3C2=O)cc1 (stereo not given) [Indoprofen],2.27 ± 0.52,0.658 ± 0.069,0.2,1.3 ± 0.1
C#C[C@]1(OC(C)=O)CC[C@H]2[C@@H]3CCC4=CC(=NO)CC[C@@H]4[C@H]3CC[C@@]21CC (mixture of isomers) [Norgestimate],2.81 ± 1.2,0.858 ± 0.059,0.0833,1.37 ± 0.015
CC1=C(/C=C/C(C)=C/C=C/C(C)=C\C(=O)O)C(C)(C)CCC1 [Isotretinoin],4.83 ± 2.1,0.525 ± 0.021,0,1.69 ± 0.022
CCCCC1C(=O)N(c2ccccc2)N(c2ccccc2)C1=O [Phenylbutazone],5.01 ± 1.6,0.552 ± 0.0084,0,1.67 ± 0.032

SMILES,glomerular separation [1],glomerular width [2],fraction of imaged embryos annotated as normal kidney [3],pronephric angle neck segment [4]
Cc1ncc(CO)c(CO)c1O [Pyridoxine hydrochloride],0.838 ± 0.25,1.04 ± 0.019,1,1.06 ± 0.061
CCOc1ccc(Cc2nccc3cc(OCC)c(OCC)cc23)cc1OCC [Ethaverine hydrochloride],0.975 ± 0.28,1.1 ± 0.081,0.583,0.989 ± 0.061
Cc1onc(-c2ccccc2)c1-c1ccc(S(N)(=O)=O)cc1 [Valdecoxib],0.816 ± 0.3,1.13 ± 0.019,0.917,0.9437 ± 0.0089
CC1(C)S[C@@H]2[C@H](NC(=O)[C@H](N)c3ccc(O)cc3)C(=O)N2[C@H]1C(=O)O [Amoxicillin],1.13 ± 0.42,0.961 ± 0.046,0.833,1.04 ± 0.074
Cc1c(N)c(=O)n(-c2ccccc2)n1C [Ampyrone],0.975 ± 0.3,1.01 ± 0.031,0.917,0.97 ± 0.0034
C[C@H](CS)C(=O)N1CCC[C@H]1C(=O)O [Captopril],1 ± 0.45,1.01 ± 0.042,1,1.02 ± 0.09
CC(C)NCC(O)COc1ccc(CCOCC2CC2)cc1 (stereo not given) [Betaxolol hydrochloride],1.15 ± 0.6,1 ± 0.065,1,0.987 ± 0.025
"CC(C)(S)C(N)C(=O)O (racemic) [D,L-Penicillamine]",1.31 ± 0.71,1.03 ± 0.015,0.583,0.996 ± 0.025
CN(C)CCCC1(c2ccc(F)cc2)OCc2cc(C#N)ccc21 (stereo not given) [Citalopram Hydrobromide],1.21 ± 0.7,0.991 ± 0.035,0.667,0.956 ± 0.032
CN[C@@H]1[C@@H](O)[C@@H](O[C@@H]2[C@@H](O)[C@H](O[C@H]3OC(CN)=CC[C@H]3N)[C@@H](N)C[C@H]2N)OC[C@]1(C)O [Sisomicin sulfate],1.23 ± 0.84,1.02 ± 0.043,0.833,1.11 ± 0.029
O=C(O)[C@H]1/C(=C/CO)O[C@@H]2CC(=O)N21 [Clavulanate potassium salt],0.835 ± 0.22,1.04 ± 0.032,0.833,1.001 ± 0.00045
COc1nc(N)nc2c1ncn2[C@@H]1O[C@H](CO)[C@@H](O)[C@@H]1O [Nelarabine],0.929 ± 0.39,0.992 ± 0.058,0.727,0.984 ± 0.073
Cc1cccn2c(=O)c(-c3nnn[nH]3)cnc12 [Pemirolast potassium],1.25 ± 0.38,0.89 ± 0.062,1,0.99 ± 0.042
Cc1cn[nH]c1 [Fomepizole],0.953 ± 0.37,1.0458 ± 0.00026,0.917,1.01 ± 0.018
CN1CCCC(CC2c3ccccc3Sc3ccccc32)C1 (stereo not given) [Metixene hydrochloride],0.961 ± 0.25,1 ± 0.021,1,0.953 ± 0.044
COc1ccc2c(c1)c(CC(=O)OCC(=O)O)c(C)n2C(=O)c1ccc(Cl)cc1 [Acemetacin],1.28 ± 0.69,1.04 ± 0.027,0.917,1.08 ± 0.039
Cn1c(=O)c2c(ncn2CCO)n(C)c1=O [Etofylline],0.926 ± 0.37,0.951 ± 0.023,0.917,0.9776 ± 0.00038
CC(C)NCC(O)c1ccc(NS(C)(=O)=O)cc1 (stereo not given) [Sotalol hydrochloride],0.82 ± 0.23,1.03 ± 0.062,0.8,1.01 ± 0.043
COc1c(O[C@@H]2O[C@H](CO)[C@@H](O)[C@H](O)[C@H]2O)cc2c(c1OC)-c1ccc(SC)c(=O)cc1[C@@H](NC(C)=O)CC2 [Thiocolchicoside],1.03 ± 0.41,0.909 ± 0.018,0.833,0.932 ± 0.027
CCCCN(CCCC)CCC(O)c1cc2c(Cl)cc(Cl)cc2c2cc(C(F)(F)F)ccc12 (stereo not given) [Halofantrine hydrochloride],4.43 ± 1.8,0.655 ± 0.038,0,1.32 ± 0.061
CCOC(=O)C1=C[C@]2(CC)CCCN3CCc4c(n1c1ccccc41)[C@@H]32 [Vinpocetine],1.08 ± 0.2,1.037 ± 0.0011,0.909,1.05 ± 0.039
CC(=O)OCC(=O)[C@@]12OC(C)(C)O[C@@H]1C[C@H]1[C@@H]3C[C@H](F)C4=CC(=O)C=C[C@]4(C)[C@@]3(F)[C@@H](O)C[C@@]12C [Fluocinonide],1.04 ± 0.63,1.4 ± 0.044,0.417,1.05 ± 0.067
CC#C[C@]1(O)CC[C@H]2[C@@H]3CCC4=CC(=O)CCC4=C3[C@@H](c3ccc(N(C)C)cc3)C[C@@]21C [Mifepristone],0.949 ± 0.33,1.15 ± 0.027,0.75,1.0508 ± 0.001
CNC(=C[N+](=O)[O-])NCCSCc1csc(CN(C)C)n1 [Nizatidine],0.966 ± 0.41,0.9023 ± 0.0037,0.917,1.01 ± 0.043
CC(=O)O[C@H]1C[C@@]2(C)[C@@H](C[C@@H](O)[C@H]3[C@@]4(C)CC[C@@H](O)[C@@H](C)[C@@H]4CC[C@@]32C)/C1=C(\CCC=C(C)C)C(=O)O [Fusidic acid sodium salt],0.853 ± 0.16,1.06 ± 0.025,1,1.02 ± 0.014
O=C1C(O)=C([C@H]2CC[C@H](c3ccc(Cl)cc3)CC2)C(=O)c2ccccc21 [Atovaquone],1.05 ± 0.35,0.992 ± 0.027,0.917,0.959 ± 0.017
CCN(CC)CCNC(=O)c1cc(S(C)(=O)=O)ccc1OC [Tiapride hydrochloride],1.1 ± 0.29,0.902 ± 0.073,0.909,1.036 ± 0.0056
